Measurements reported in ChEMBL document CHEMBL3988442, “University of Dundee, Small-Polar-MMV Screening Library” (2021).
Among all 48,000 compounds or so, about 13,000 (27%) showed an effect of 50% or more. Some of the results follow.

Each molecule was assayed on Wolbachia pipientis (assay: Anti-Wolbachia Cell-Based Screen). Details: 5 µM.
Assay type: functional
Design: scale not given: in the data most compounds retested in dose-response had high values

| SMILES | Percent Effect [%] |
| --- | --- |
| COc1ccnc(CN2CCC(O)(c3ccc(C)cn3)CC2)c1OC | -7.822 |
| O=C(c1cn2cc(Cl)ccc2n1)N1CCC(CCn2cccn2)CC1 | 2.946 |
| O=c1cc(CNS(=O)(=O)C2CC2)nc2n1CCCNC2 | 10.88 |
| Cc1ccc2[nH]c(=O)c(CN(C)Cc3cc(C4CC4)[nH]n3)cc2c1 | -5.439 |
| CC(C)CN1C(=O)C2(CCN(Cc3cccs3)C2)c2ccccc21.O=C(O)C(F)(F)F (centres undefined) | 129.4 |
| COCCN(C)C[C@@H]1CN(c2nc(C)cc(C)n2)C[C@@H]1CO | 106.7 |
| CCN1CC(CN(C)Cc2nc(-c3ccc(F)cc3F)oc2C)CC1=O (centres undefined) | 223.2 |
| CN(Cc1ccc2c(c1)OCCO2)C(=O)Cn1cccnc1=O | 7.904 |
| Cc1cccnc1NCCNC(=O)C1CCN(C(=O)N(C)C)CC1 | -7.872 |
| Cn1cc(CN2CC3(CCN(Cc4ccsc4)C3)C2)cn1 | -4.449 |
| CC(C(=O)N1CCCN(Cc2cnn(C(C)C)c2)CC1)n1ccnc1 (centres undefined) | 86.84 |
| O=C(O)C(F)(F)F.O=C(O)C(F)(F)F.c1cnc(N2CC[C@@H]3O[C@@H](COCc4cccnc4)CC[C@@H]32)nc1 | -9.534 |
| CS(=O)(=O)c1nccn1CCOc1ccc(F)cc1Cl | 1.333 |
| O=C1N(CCCc2ccccc2)CCCC1(O)CNCC1CCCCC1 (centres undefined) | 25.76 |
| c1cncc(-c2noc(CCNc3ncnc4c3CCNCC4)n2)c1 | -0.2436 |
| CNCCN1C(=O)CC[C@H]2CN(c3cnc4ccccc4n3)CC[C@H]21 | -7.782 |
| Cn1[nH]c(C2CCC2)c(-c2ccc3c(c2)OCO3)c1=N | 9.847 |
| COCCN(Cc1ccncc1)C(=O)CCSCc1ccc(F)cc1 | -3.369 |
| CC(C)OC(=O)[C@@H]1CCN(C(=O)c2ccccn2)[C@@H]1c1ccc(F)cc1 | 116.9 |
| Cc1nn(C)c(C)c1C1COCCN1C(=O)c1ccc(Cl)o1 (centres undefined) | 70.94 |
| Cc1ccc(-c2ncc(CN3CCN(C(=O)N(C)C)CC3)s2)o1 | 25.76 |
| CS(=O)(=O)N1CCCc2sc(C(=O)NC3CC3)nc21 | -1.89 |
| Cc1noc2nc(C3CCCN(Cc4cccnc4)C3)cc(C(F)F)c12 (centres undefined) | 110 |
| Cc1cncnc1C1CCN(CC(N)=O)CC1 | 132.7 |
| Cn1cc(C(=O)NC2CCCC2)c(-c2cccnc2)n1 | 1.647 |
| CCN(CC)c1ccc(NS(=O)(=O)c2cncc(F)c2)cn1 | -6.269 |

| SMILES | Percent Effect [%] |
| --- | --- |
| CC(=O)N1CCCC1c1ccc(-c2c(C)noc2C)cn1 (centres undefined) | -2.111 |
| CC(C)(Oc1ccc2c(c1)CCCC2=O)C(=O)NCc1ccco1 | -1.632 |
| COCC1c2c(cnn2CC2CC2)CCN1Cc1nccs1.O=C(O)C(F)(F)F.O=C(O)C(F)(F)F (centres undefined) | -17.24 |
| COc1cc(C(=O)NS(=O)(=O)c2cccc(C#N)c2)cc(Cl)c1OC | 0.151 |
| CCOC(=O)C(C)Nc1cccc(COCc2ccco2)c1 (centres undefined) | 114.3 |
| O=C(c1cccc(-n2cccn2)c1)N1CCCOC(CN2CCCC2)C1 (centres undefined) | 2.221 |
| Cc1cccc(CN2CCC3(CCCN(Cc4cnn(C)c4)C3)C2)n1.O=C(O)C(F)(F)F.O=C(O)C(F)(F)F (centres undefined) | 99.91 |
| O=c1[nH]nc(SCC2CCCO2)n1C1CC1 (centres undefined) | -2.947 |
| Cn1c(CCNC(=O)C2CCCN(C3CCOCC3)C2)n[nH]c1=O (centres undefined) | -0.6939 |
| c1cnc(-c2nc(CNCCn3cccn3)cs2)nc1 | -8.125 |
| Cc1cccc(CN2CCOC3(CCCN(CC(=O)N(C)C)C3)C2)n1.O=C(O)C(F)(F)F.O=C(O)C(F)(F)F (centres undefined) | 7.418 |
| OCC1(O)CCN(c2ncccc2C(F)(F)F)CC1 | 1.862 |
| COCCCC1(CO)CCCN(C(=O)c2cnc(C3CC3)nc2)C1 (centres undefined) | -3.858 |
| Cc1cncc(C(=O)N2CC[C@@H]3[C@H]2CCC(=O)N3CCN(C)C)c1.O=C(O)C(F)(F)F.O=C(O)C(F)(F)F | -10.7 |
| Cc1[nH]nc(CCC(=O)NCC2CCN(C3CCCCC3)C2)c1C (centres undefined) | 82.83 |
| CS(=O)(=O)N1CCCC(C(=O)Nc2cnn(COCC(F)(F)F)c2)C1 (centres undefined) | 96.9 |
| COCc1cn([C@@H]2c3ccccc3C3(CCNCC3)[C@H]2O)nn1 | -6.385 |
| Cc1ncnc2c1CCN(CC(=O)N(C)C)CC2.O=C(O)C(F)(F)F | 112 |
| Cc1ccc(O[C@@H]2C[C@H]3CN(Cc4nccn4C)CCN3C2)cc1.O=C(O)C(F)(F)F.O=C(O)C(F)(F)F | -3.373 |
| Cc1ncsc1C(=O)N[C@@H](Cc1ccccc1)C(N)=O | 5.528 |
| Cc1nc(CN2CCC(O)(c3ccccc3F)CC2)c2ccccn12.O=C(O)CC(O)(CC(=O)O)C(=O)O | 94.96 |
| Cc1nnc(N2C[C@@H](Oc3ccccn3)[C@H]3OCCC[C@H]32)s1.O=C(O)C(F)(F)F.O=C(O)C(F)(F)F | -5.034 |
| Cc1nc(CNC(=O)N(Cc2ccccc2)CC(C)(C)O)oc1C | -21.53 |
| O=C1CCCN1Cc1ncn2c1CN(S(=O)(=O)c1cccs1)CCC2 | -2.152 |
| CC1CCN(c2nc3c(cnn3-c3ccccc3)c(=O)[nH]2)CC1 | 0.2654 |
| O=C(Nc1cnn(Cc2ccc(Cl)cc2)c1)N[C@@H]1C=C[C@H](CO)C1 | -9.454 |

| SMILES | Percent Effect [%] |
| --- | --- |
| CC(C)C1CN(S(=O)(=O)N2CCCC2)CCCN1Cc1ccc(F)cc1 (centres undefined) | -9.548 |
| CC(=O)N[C@@H]1CN(c2nc(C(N)=O)cs2)C[C@H]1c1ccc(C)o1 | 3.94 |
| CCC(=O)N1CCCN(C(=O)C2SCCc3sccc32)CC1 (centres undefined) | 13.84 |
| O=C(NCc1cccnc1)N[C@H]1CC[C@@]2(CCC(=O)N2CC2CC2)CC1.O=C(O)C(F)(F)F | 109.8 |
| N#Cc1ncn(CCS(=O)(=O)c2ccc(Cl)cc2)n1 | -0.6249 |
| Cc1cc(CNC(=O)c2cc(C(C)C)n(C)n2)ccc1S(C)(=O)=O | -6.268 |
| CCC(=O)NC(CC(C)C)c1cccs1 (centres undefined) | 11.67 |
| Cc1cccc(COC[C@@H]2CC[C@H]3[C@H](CCN3C(=O)CC3CC3)O2)n1.O=C(O)C(F)(F)F | -1.291 |
| CC(=O)NCC(=O)N1CCOC(c2cccc(N)n2)C1 (centres undefined) | 128.4 |
| CC(=O)N1CCCC1c1cccc(Cc2ccccc2Cl)n1 (centres undefined) | 110.5 |
| Cn1c(C2CC2)nc2c1CCN(CC(=O)NC1CCCCNC1=O)C2 (centres undefined) | -7.835 |
| COc1cc2c(nn1)CCN(Cc1ncc(C(C)(C)C)o1)C2 | 5.733 |
| CS(=O)(=O)N1CC2(CCN(CC3CC3)C2)Cc2ccccc21 (centres undefined) | 119.1 |
| O=C(NCCC1CN(Cc2c[nH]cn2)CCO1)Nc1ccccc1 (centres undefined) | -0.1872 |
| O=C(CCc1ccc(F)cc1)NS(=O)(=O)c1ccc2c(c1)OCCCO2 | 20.72 |
| O=C(COc1cccnc1)N1CCCC(n2cccn2)C1 (centres undefined) | -8.892 |
| Cn1ncc2c(=O)[nH]c(CN3CCCC3CC3CCCCC3)nc21 (centres undefined) | -0.1708 |
| CCn1cc(NC(=O)NCCc2ccc3c(c2)OCCO3)cn1 | 126.5 |
| Cn1ccnc1CN1CCCC(Cc2ccnc3ccncc23)CC1.O=CO (centres undefined) | 122.1 |
| CC(C)C(=O)NC1CCN(CCO)CC1 | -14.55 |
| COc1coc(CN2CCCC(CCc3c(F)cccc3F)C2)cc1=O (centres undefined) | 17.04 |
| COc1c(-c2ccc(O)cc2)oc2cc(O)cc(O)c2c1=O [ISOKAEMPFERIDE] | 3.468 |
| Cc1noc(C)c1CS(=O)(=O)CC(=O)NCCc1ccccc1 | -9.569 |
| COc1ccc2c(c1)OCC(Cc1ccc(N)cn1)C2 (centres undefined) | -6.73 |
| COCc1nc2n(n1)CCCC2Nc1nc(C2CC2)ns1 (centres undefined) | -6.792 |
| CCSCCNc1nc2c(s1)c(C)nn2C | 7.108 |

| SMILES | Percent Effect [%] |
| --- | --- |
| CC(CNC(=O)c1cccnc1O)Cn1cccn1 (centres undefined) | -0.5981 |
| N#Cc1ccccc1CN1CCC(c2nccn2CC(N)=O)CC1 | -2.764 |
| Oc1nc(N2CCOCC2)nc2c1CCN(Cc1ccccc1)CC2 | 129.9 |
| C[S+]([O-])c1nncn1CC(=O)c1cccc(Br)c1 (centres undefined) | -3.709 |
| COCCN1CCc2ccccc2NCCC1=O | 80.29 |
| CCOCCCC(=O)Nc1c(-c2ccc(F)cc2)ncn1C | -11.11 |
| CN1CCCN(S(=O)(=O)c2cnn(C)c2)c2cc(Cl)ccc21 | -13.02 |
| Cc1ccc(OCCCNC(=O)C(C)Sc2nncn2C)cc1 (centres undefined) | -12.11 |
| CS(=O)(=O)N1CCC2(CC1)CC(NCc1ccco1)c1ccccc12.O=C(O)C(F)(F)F (centres undefined) | 91.69 |
| O=C(O)C(F)(F)F.O=C(O)C(F)(F)F.O=C(O)c1cc2c(nc1NCC1CC1)CCN(C1CCOC1)CC2 (centres undefined) | -1.204 |
| CN1CCN(C(=O)CCn2nnc3ccccc32)CC(C(N)=O)C1 (centres undefined) | 138.2 |
| CCn1cncc1CN1CCc2nc3sccc3c(=O)n2CC1 | 89.02 |
| CNC(=O)[C@@H]1C[C@@H](N)CN1Cc1cc2cc(C)cc(C)c2[nH]c1=O | 3.33 |
| O=C(NCCn1ccnc1)NCc1ccc(N2CCCCCC2)nc1 | 15.34 |
| COc1ccc(N2CCN(Cc3nc(CSC)no3)CC2=O)cc1 | 98.96 |
| COC(C)(C)C(=O)N[C@H]1CN(c2nccnc2N(C)C)C[C@@H]1C(C)C | 9.529 |
| Cc1cc(-c2cncnc2)ccc1OCC(N)=O | -32.33 |
| CC1CCCCN1c1nc2c(c(=O)[nH]1)CCN(Cc1ccc(O)cc1)C2 (centres undefined) | 108.9 |
| O=C(C1CC1)N1CCC(Oc2ccccc2Cl)CC1 | -14.42 |
| O=C(c1cnc(Nc2ccccc2)nc1)N1CCCC2(CCNC2)C1 (centres undefined) | -3.033 |
| Cc1c(CNC(=O)NCc2cccc(-n3cncn3)c2)cnn1C | -0.3036 |
| O=C1C(NCc2cccc(O)c2)CCN1Cc1ccccc1 (centres undefined) | 0.7589 |
| O=C(C1CCC1)N1CCC2(COCc3cnc(N4CCOCC4)nc32)C1 (centres undefined) | -15.94 |
| CCN(CC)C(=O)[C@@H]1C[C@H](NC(=O)c2cccn2C(C)C)CN1C | 0.9655 |
| CC(C)NC(=O)[C@@H]1C[C@@H](N)CN1C(=O)CCSCc1ccccc1 | -10.01 |
| CC(=O)N(C)Cc1ncn2c1CN(C(=O)C1CCCO1)CCC2 (centres undefined) | 106.4 |
